HTT aggregate – mutant huntingtin aggregation inhibition. PC12 HttQ103-GFP aggregates, Acumen cytometry, 40 h. Potency, µM (series often up to 46.1 µM), for inactives: at the top dose activity change, negative = inhibition, usual class: inhibitors. 1.1% of 220,000 active. AID 1688; also: potency is read from the fitted curve at half-maximal effect; % is scaled to controls: 0 for no effect and ±100 for the full control effect; nearly all actives have a fitted effect of over 60% in size
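Huntingtin Q103 exon 1–GFP aggregates in induced PC12 cells (100 nM tebufenozide) were quantified by cytometry from lysates, with compounds dosed in titration.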
IMPase Li cell – membrane-permeable IMPase blocker, potentiated with lithium. CHO-M1 cells, IP1 TR-FRET (IP-One), carbachol + lithium. Potency, µM (top dose mostly 59.4 µM), for inactives: at the top dose activity, negative = IMPase inhibition, actives largely listed as inhibitors. AID 1457. 0.35% of 210,000 active;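 also: IP1 builds up when IMPase is blocked and the TR-FRET signal falls; potency is read from the fitted curve at half-maximal effect; plate controls were basal vehicle for no effect and high inhibitor control for full effect; nearly all actives have a fitted effect of over 50% in size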
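Concentration–response in CHO-M1 cells, lithium-potentiated; 30 min at 37C. IP1 detected by competitive TR-FRET after 10 min lysis at RT. Hill-fitted AC50.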
IMPase inh – cell-permeable inhibitors of inositol monophosphatase (IMPase) | AID 901 | inhibition (IP1 accumulation), % at 46.1 µM | 120,000 tested, under 10 active | CHO-M1 cells, IP1 accumulation, HTRF TR-FRET ratio | P97697; active = well fitted curve in the direction sought with a large enough effect in the signal ratio, not every such curve was filed as active; inconclusive = small, poorly fitted or top-dose-only effect, or a change in a side signal; inactive = no such curve, though single readings can be large or run the other way; the % refers to the signal ratio;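 also: cells stimulated with carbachol in lithium chloride buffer; plate controls were DMSO basal wells for no effect and reference inhibitor wells for full effect; higher means more IMPase inhibition seen as more IP1 and lower FRET ratio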
Target sequence (P97697 whole entry, looked up): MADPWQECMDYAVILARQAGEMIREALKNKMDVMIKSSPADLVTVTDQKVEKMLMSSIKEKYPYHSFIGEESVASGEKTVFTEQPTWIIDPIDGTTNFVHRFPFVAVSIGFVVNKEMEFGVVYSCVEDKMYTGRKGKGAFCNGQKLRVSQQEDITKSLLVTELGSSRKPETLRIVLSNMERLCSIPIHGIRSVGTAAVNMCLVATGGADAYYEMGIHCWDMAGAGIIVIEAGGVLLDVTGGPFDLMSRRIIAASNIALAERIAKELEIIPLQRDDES
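The IP-One HTRF competitive assay in carbachol-stimulated CHO-M1 cells quantifies cellular IP1. Compounds spanned up to 46 uM final, and activity is expressed as AC50 from concentration-response fits of the ratio and donor data.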
ALDH1A1 block – blocks purified human ALDH1A1 activity | Purified ALDH1A1, NADH fluorescence, propionaldehyde substrate | Potency, µM (titrated, usually from 75.3 µM), for the others: top-dose activity, negative = inhibition, most hits filed as inhibitors | 7.3% of 220,000 active | AID 1030; active = well fitted inhibition curve with a large enough effect, not every such curve was filed as active; inconclusive = small, poorly fitted or top-dose-only effect, or another doubt; inactive = no such curve, though single readings can be large or run the other way;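 also: potency is read from the fitted curve at half-maximal effect; plate controls were no enzyme wells and a reference inhibitor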
Target sequence (P00352 whole entry, looked up): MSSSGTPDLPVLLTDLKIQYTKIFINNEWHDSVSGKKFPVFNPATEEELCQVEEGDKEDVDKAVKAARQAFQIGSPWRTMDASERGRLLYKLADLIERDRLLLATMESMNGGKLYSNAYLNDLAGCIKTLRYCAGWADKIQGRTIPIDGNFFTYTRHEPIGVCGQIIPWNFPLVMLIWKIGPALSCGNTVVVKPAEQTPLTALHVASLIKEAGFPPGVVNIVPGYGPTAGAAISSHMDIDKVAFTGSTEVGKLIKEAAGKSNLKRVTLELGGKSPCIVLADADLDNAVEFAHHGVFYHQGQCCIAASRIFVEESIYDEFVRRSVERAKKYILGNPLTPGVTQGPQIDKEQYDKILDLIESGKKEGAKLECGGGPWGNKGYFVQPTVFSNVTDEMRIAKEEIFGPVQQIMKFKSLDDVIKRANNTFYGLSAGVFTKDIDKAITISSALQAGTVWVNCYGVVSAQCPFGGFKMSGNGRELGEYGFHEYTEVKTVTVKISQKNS
HPGD block – HPGD (human) dehydrogenase inhibition. purified HPGD, NADH fluorescence kinetic, PGE2 substrate. AID 894. P15428. 4.3% of 150,000 active. Potency, µM, inactives show at the top dose activity change, negative = inhibition, actives largely listed as inhibitors; active = well fitted inhibition curve with a large enough effect, not every such curve was filed as active; inconclusive = small, poorly fitted or top-dose-only effect, or another doubt; inactive = no such curve, though single readings can be large or run the other way; also: potency is read from the fitted curve at half-maximal effect; % is scaled to controls: 0 for no effect and ±100 for the full control effect
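20 nM HPGD preincubated 15 min at room temperature with compound in 50 mM Tris-HCl pH 8, 0.01% Tween 20. Started with 1 mM NAD+ and 30 uM prostaglandin E2; NADH fluorescence (360/450 nm) read 5 times over 30-s intervals, last minus first.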
HTT ATP protect – protects HTT-Q103 PC12 cells, measured by ATP; PC12 HTT-Q103 induced, cytoprotection, ATP luminescence, 40 h; AID 1471; Potency, µM (series often up to 56.4 µM), inactives show cytoprotection (ATP increase), actives largely listed as activators; 0.14% of 230,000 active; also: potency is read from the fitted curve at half-maximal effect; % of control where 0% means no effect; nearly all actives have a fitted effect of over 45% in size
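Readout: ATPlite luminescence (ATP level). Model: stable PC12, inducible Htt exon1 Q103-GFP. Inducer: tebufenozide, 100 nM final. Compounds: dose series. No G418 in medium.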
Active calls of the source: *; ? = inconclusive; / = no result shown; [ ] = another dose, or the depositor's remark. Shown are actives, neighbours in structure and some others; about 9.4% of the full set was active somewhere. Unless noted, calls follow the shape of the dose curve; as a rule, active = well fitted curve in the direction sought with a large enough effect; inconclusive = small, poorly fitted or top-dose-only effect, or another doubt; inactive = no such curve, though single readings can be large; an effect the other way counts as inactive or inconclusive.

SMILES | HTT aggregate | IMPase Li cell | IMPase inh | ALDH1A1 block | HPGD block | HTT ATP protect
COc1ccc(NC(=O)N2CC[C@@]3(CCCN(C(=O)c4csnn4)C3)C2)cc1 | / | -1% | / | ? | -1% | -27%
COc1ccccc1NS(=O)(=O)c1cc(NC(=O)CCC2CCCC2)ccc1N1CCOCC1 | ? | 14% | / | 16µM* | / | -8%
COc1ccc(-c2cc(CNC(=O)CN3CCN(C)CC3)on2)cc1 | ? | 2% | 6 | ? | -11% | -10%[10 µM]
O=C(CSc1ccccn1)Nc1ccc2c(c1)oc1ccccc12 | -3% | -4% | / | -1% | 25µM* | 15%[10 µM]
Cc1ccc(-n2nnnc2-c2ccccc2)cc1 | 5% | -2% | / | -1% | / | -36%
Cc1ccc2c(CSc3nnnn3C)cc(=O)oc2c1 | 5% | -5% | / | -7% | / | -35%
CCCCOc1ccc(C(=O)N/C(=C/c2cccc([N+](=O)[O-])c2)C(=O)O)cc1 | -11%[9.22 µM] | 0% | / | 11µM* | / | -18%
CSC1=C(C#N)C(c2ccc3c(c2)OCO3)C2=C(CCCC2=O)N1 (configuration not stated) | ? | -1% | / | -6% | 16µM* | -28%[10 µM]
COCn1c2ccccc2c2nnc(C(=O)O)nc21 | / | / | / | 6%[13.5 µM] | / | -19%[10 µM]
COc1ccc(CNC(=O)CSc2nnnn2Cc2ccccc2)cc1 | -2% | -5%[38.3 µM] | ? | ? | -3% | -8%
NC(=O)CCCCC1CCSS1 (configuration not stated) | 2% | / | / | / | / | 4%
CC(=O)C1=C(O)C(=O)N(c2cccnc2)C1c1ccc(Cl)cc1 (configuration not stated) | 5% | 6.3µM* | 5 | ? | -29% | -10%
CCOc1ccc(N2C(=O)/C(=C/c3cccs3)N(CC(=O)OC)C2=S)cc1 | -4% | -12%[38.3 µM] | 1 | 10% | -4% | -13%
O=C(N=Nc1c(O)n(Cc2ccccc2)c2ccccc12)c1ccncc1 | 8%[9.22 µM] | / | / | / | / | -6%[10 µM]
COc1cccc(-n2ccnc2SCC(=O)Nc2cc(OC)ccc2OC)c1 | -8% | 1%[38.3 µM] | -1 | 1% | -14% | -24%
C=CCn1c(SCc2nc3ccccc3nc2C)nnc1-c1ccoc1C | 6% | 32%[38.3 µM] | -5 | 1.6µM* | 25µM* | 10%
CCOCCCNC(C(=O)Nc1ccc(OC)c(Cl)c1)c1ccccc1 (configuration not stated) | 3% | 9% | / | 2.2µM* | / | -14%[10 µM]
O=C(NCCN1CCN(c2ccccc2)CC1)c1ccc(NC(=O)C2CCCO2)cc1 (configuration not stated) | ? | 29%[38.3 µM] | 4 | 28µM* | -12% | 7%
CCOc1ccccc1C1Nc2ccccc2-c2nnc(SCc3ccccc3)nc2O1 (configuration not stated) | / | / | 7 | / | / | /
Cc1cc(C(=O)OCC(=O)c2cccc([N+](=O)[O-])c2)c2cccc(C)c2n1 | 7% | 12%[38.3 µM] | -1 | 22µM* | -21% | 0%
Cc1c(C(=O)OCCOC(C)C)[nH]c2c1C(=O)CC(c1ccco1)C2 (configuration not stated) | 16% | 10% | 12 | 25µM* | -10% | -51%[10 µM]
CN1CCN(C(=S)Nc2cc([N+](=O)[O-])ccc2Cl)CC1 | -11% | 18% | / | 20µM* | -11% | -6%[10 µM]
O=C(O)c1ccc(CSc2nc(-c3ccc(Cl)cc3)cc(C(F)(F)F)n2)cc1 | 9% | 38%[38.3 µM] | -1 | 2% | 13µM* | -7%
O=C(CNc1ccc(Br)cc1)c1ccccc1 | -5% | -16%[38.3 µM] | 2 | 20µM* | -17% | -9%
C=CC(C1=CC(=O)C(OC)=CC1=O)c1ccccc1 (configuration not stated) | / | 25% | / | 22µM* | ? | -270%
SMILES | HTT aggregate | IMPase Li cell | IMPase inh | ALDH1A1 block | HPGD block | HTT ATP protect
CCN(CC(=O)Nc1ccc(C(C)=O)cc1)CC(=O)Nc1ccccc1C(F)(F)F | 6% | -4% | / | 10µM* | / | ?
CCCOC(C(=O)OC1CCN(C)CC1)(c1ccccc1)c1ccccc1 | -10% | / | / | / | / | -26%
Oc1ccc2c(c1)C1CCCC1(N1CCOCC1)O2 (configuration not stated) | 11% | 37%[38.3 µM] | 4 | 18µM* | ? | 0%[1.9 µM]
COC(=O)c1ccc(NC(=O)CSc2nnc(-c3ccncc3)n2N)cc1 | -4% | -14%[38.3 µM] | ? | 25µM* | -26% | -10%[0.074 µM]
O=C(c1ccco1)N1CCC[C@@]2(CCN(Cc3ccccc3)C2)C1 | / | 8% | / | -12% | -6% | -63%
Cn1c(C(=O)N2CCN(c3ccc(F)cc3)CC2)cc2c(=O)n(C)c3ccccc3c21 | / | / | / | / | / | -5%
O=C(c1cccc(Br)c1)N1CCCC1 | 0% | 6%[38.3 µM] | -5 | 9% | 18µM* | 10%[10 µM]
Cn1c(=O)n(C)c2cc(N3CCOCC3)c(NC(=O)c3c(F)cccc3F)cc21 | / | / | -2 | / | / | /
NS(=O)(=O)c1ccc(CCNC(=O)c2cc(-c3cc(Cl)ccc3O)n[nH]2)cc1 | -11%[9.22 µM] | / | / | 18% | / | -15%[10 µM]
CC(C)C(=O)Nc1cccc(C(=O)Nc2ccccc2C(=O)O)c1 | 16% | 2%[38.3 µM] | -1 | -9% | -26% | -90%
O=C(CNC(=S)N(Cc1ccccc1F)C1CCCCC1)NCCN1CCOCC1 | 1% | -7% | / | 1.9µM* | / | 12%
CNc1ccc(S(=O)(=O)NCC(=O)OCC(=O)Nc2cccc(Cl)c2Cl)cc1[N+](=O)[O-] | -29% | -5% | / | ? | -16% | /
Cc1cc(/C=N/N2CCN(C)CC2)c(C)n1-c1ccccc1F | 13% | 8% | / | 11µM* | / | -31%
N[C@H](COP(=O)(O)O)C(=O)O | -6% | -5% | / | ? | / | -38%
CCOC(=O)CSc1nnc(-c2cccs2)n1-c1ccccc1 | 3% | -20%[38.3 µM] | -27 | ? | 28µM* | 0%
CCN(CC)S(=O)(=O)c1ccc(OC)c(NC(=S)Nc2cccc(C)c2C)c1 | 10% | 3% | / | 25µM* | 1% | 8%[10 µM]
CC(C)(C)NC(=O)NC(=O)COC(=O)c1ccc2c(c1)S(=O)(=O)N=C1CCCCCN12 | -17% | -1% | 6 | ? | -12% | -11%[10 µM]

Screening data: PubChem, National Center for Advancing Translational Sciences (NCATS)
